The panel holds about 83,000 compounds, 20% with a hit somewhere; the sample as a whole holds those more often.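 Step 1: grow cells in 96-well plates. Step 2: add test compound at a single concentration. Step 3: incubate 48 h. Step 4: record percent growth.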 Unmarked numbers belong to inactive results. Activity calls are given as the source filed them. How the source made its calls: active means growth percent below 10; inactive means the rest.

Holding throughout (experiment): NCI-60 one-dose screen, 48 h (100 = growth as untreated, 0 = no growth, -100 = all killed)
Holding throughout (settings): 10 µM unless noted

Test [1] relates to NCI-H23 lung.
Test [2] has as its system NCI-H226 lung.
Test [3] relates to NCI-H322M lung.
Test [4] relates to HOP-62 NSCLC.
Test [5] concerns NCI-H460 lung.
In test [6] the test system is HOP-92 NSCLC.
The test system of test [7] is NCI-H522 lung.
The subject of test [8] is 786-0 renal.
Test [9] deals with COLO 205 colon.
Test [10] has as its system A549/ATCC NSCLC.

Consider `O=C(CSc1nc2ccccc2c(=O)n1-c1ccccc1)N/N=C/c1ccc(Oc2ccc(Br)cc2)cc1`, for which the growth is 49.9% in test [1]; 77.6% in test [2]; 86.8% in test [3]; 63.9% in test [4]; 28% in test [5]; 73% in test [6]. The figures for the growth in test [7], in test [8] and in test [9] were 48.5%, 46% and 44.4%, respectively.

With `Clc1ccc2[nH]cc(-c3nn4cc(-c5ccncc5)nc4s3)c2c1`, the growth in test [1] is 43.1%; in test [2], 22.7%; in test [3], 49.2%; in [4] it was 46.6%; in test [5] it was 10.1%; in test [6], 33.8%. The growth in test [7] is 36.4%; in test [8], 69.9%; in test [9] it was 69.5%.

Regarding `COc1ccccc1/C=C1\Oc2ccc(O)c(O)c2C1=O`, the growth in [1] was 93.2%; in test [2], 110%; in test [3] it was 102%; in [4], 99.9%; in test [5] it was 101%; in test [6] it was 103%. In addition, the growth in test [7] was 89.1%; in test [8], 94.1%; in [9] it was 116%.

As for `CCCCCCOC(=O)c1cc(-c2ccc(F)cc2)nc2ccccc12`, the growth in [1] was 90.3%; in test [2], 91.2%; in test [3] it was 94.9%; in [4], 94.4%; in test [5] it was 103%; in test [6] it was 65.9%. Moreover, the growth in test [7] is 82.8%; in [10], 101%; in [8], 107%; in test [9], 107%.

Take `OCC(Nc1ncnc2ccc(-c3cnc4cnccn34)cc12)c1ccccc1` (centres undefined): the growth in [1] is 57.8%; in test [2], 67.5%; in test [3], 40%; in test [4] it was 79.8%; in [5], 89.4%; in test [6], 59.3%. Further, the growth is 43.5% in test [7], 64.4% in [8] and 98.2% in [9].

For the molecule `O=[N+]([O-])c1ccc(NC(=S)NNC(=S)Nc2ccc(Br)cc2)cc1`, the growth in test [1] is 86.1%; in test [2] it was 97.3%; in test [3] it was 63.3%; in test [4], 94.9%; in [5], 97.6%; in [6] it was 99.9%. Further, the growth is 81.1% in test [7], 99.2% in test [8] and 112% in [9].

Regarding `CC1CC(=O)C2=C(C1)Nc1ccc(Br)cc1CC2c1c[nH]c2ccc(Br)cc12` (centres undefined), the growth was 66.8% in test [1]; 65.5% in test [2]; 70.9% in [3]; 65.2% in test [4]; 34.5% in [5]; 76.6% in test [6]. The growth in [7] was 18.4%; in [8], 51.2%; in [9], 66.2%.

In the case of `CN1CCN(c2ccc(Nc3nc(NCCNS(=O)(=O)c4ccc5ccccc5c4)c4sccc4n3)cc2)CC1`, the growth in [1] is 84.3%; in test [2], 98.4%; in [3] it was 83.7%; in test [4], 97.5%; in test [5] it was 74.3%; in [6], 47.8%. For the same molecule, the growth is 87.4% in test [7], 56.3% in test [8] and 13.3% in test [9].

With `Brc1cccc(-c2cc(-c3cnc4c(c3)OCCO4)n[nH]2)c1`, the growth in test [1] was 52.4%; in [2], 65.6%; in test [3] it was 45.2%; in test [4], 65%; in test [5], 17.4%; in test [6] it was 101%. Moreover, the growth was 19.6% in [7], 36.8% in test [10], 79% in test [8] and 34.9% in test [9].

Consider `Brc1cc(-c2cc(-c3ccc4c(c3)OCCO4)[nH]n2)cs1`, for which the growth in test [1] is 52.2%; in [2], 74%; in test [3], 70.8%; in test [4] it was 61%; in test [5], 24.1%; in [6], 65.2%. The growth in test [7] was 29.6%; in test [8] it was 79.2%.

Consider `CCN(CC)c1ccc(/C=N/NC(=O)c2ccc(NS(C)(=O)=O)cc2)cc1`, for which the growth in [1] was 36.5%; in [2], 51.8%; in [3] it was 27.3%; in test [4] it was 17.4%; in test [5] it was 8.88% (active); in test [6] it was 80%. The growth in test [7] was 21.8%; in [8], 13.5%; in test [9], 13.9%.

As for `Cc1ccc(S(=O)(=O)NCCCNc2nccc(-c3[nH]c(-c4ccccc4)nc3-c3ccc(F)c(O)c3)n2)cc1`, the growth in test [1] was 96.2%; in test [2], 93.2%; in [3], 109%; in test [4], 112%; in [5], 82.1%; in test [6], 93.7%. The growth is 80.1% in test [7], 104% in test [8] and 91.9% in [9].

Take `C/C(=N\NC(N)=S)c1nnn(-c2ccc([N+](=O)[O-])cc2)c1C`: the growth in test [1] was 95.4%; in test [2], 93.1%; in [3], 95.3%; in [4], 99.4%; in [5], 100%; in [6] it was 98.7%. The growth was 89.6% in [7], 103% in test [8] and 103% in test [9].

Turning to `O=C(CCCCCCNC(=O)C(O)(O)C(F)(F)F)Nc1ccc(Br)cc1`, the growth in test [1] is 10.9%; in test [2], 37.2%; in test [3], 27.1%; in [4] it was -9.13% (active); in [5], 12.5%; in test [6], -5.9% (active). For the same molecule, the growth was -36.6% (active) in test [7], 25.4% in test [8] and -60.8% (active) in [9].

Take `O=C(CCCCCCNC(=O)c1csc(Br)n1)NO`: the growth in [1] is 47.7%; in test [2], 79%; in test [3], 61.6%; in test [4], 48.2%; in test [5], 34.9%; in [6] it was 5.32% (active). Moreover, the growth in [7] is 15.7%; in test [8], 72.4%; in test [9], 20.9%.

Consider `O=C1/C(=C/c2cc(F)cc(F)c2)Cc2cc3c(cc21)OCO3`, for which the growth in test [1] was 62.3%; in [2], 52.2%; in test [3] it was 41.5%; in test [4] it was 58%; in test [5] it was 30.3%; in test [6], 63.4%. The growth in test [7] was 1.49% (active); in test [8], 61%; in test [9], -15.2% (active).

Regarding `O=c1c2cc(-c3ccc(F)cc3F)ccc2n(Nc2ccccc2)c(=O)n1-c1cccc(C(F)(F)F)c1`, the growth in test [1] was 2.36% (active); in test [2], 14.7%; in test [3], 7.15% (active); in test [4] it was 10.9%; in test [5], 9.35% (active); in [6], -33.3% (active). The growth in test [10] was 10.5%; in test [8], 48.2%; in test [9] it was 74.1%.
